This is a sample that favours compounds with a hit; in the whole collection about 1.7% have one here.
PREPL inhibitor: PREPL enzyme inhibitors, primary screen, biochemical, fluorescence polarization | 320,000 compounds, 0.68% hits | inhibition, % at 5.96 µM | Prolyl endopeptidase-like (Homo sapiens), Q4J6C6 | recombinant PREPL, fluorescence polarization activity-based probe; in the data active means inhibition above about 43%
LYPLA2 inh: LYPLA2 inhibitors, primary screen, counter-screen for PME1 inhibitor project, biochemical, fluorescence polarization, FP-Rh probe ABPP. 320,000 compounds, 0.38% hits. Acyl-protein thioesterase 2 (Homo sapiens), O95372. AID 2177, 2009. inhibition, % at 5.9 µM. recombinant LYPLA2;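 active means inhibition above the screen-wide mean plus 3 SD, limit set per campaign, cut at about 26% in these data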
Target sequence (O95372 whole entry, looked up): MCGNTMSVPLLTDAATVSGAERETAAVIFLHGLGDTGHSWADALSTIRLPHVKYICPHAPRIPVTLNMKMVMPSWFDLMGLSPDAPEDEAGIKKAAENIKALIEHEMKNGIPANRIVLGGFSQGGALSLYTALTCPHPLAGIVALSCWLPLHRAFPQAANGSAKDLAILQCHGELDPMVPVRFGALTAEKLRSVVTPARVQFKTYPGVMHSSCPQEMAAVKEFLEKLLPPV
LYPLA1 inh: LYPLA1 inhibitors, primary screen, counter-screen for PME1 inhibitor project, biochemical, fluorescence polarization, FP-Rh probe ABPP; AID 2174, 2009; recombinant LYPLA1; inhibition, % at 5.9 µM; 320,000 compounds, 0.16% hits; Acyl-protein thioesterase 1 (Homo sapiens), O75608;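 active means inhibition above the mean of all tested compounds plus 3 SD, set per campaign, cut at about 14% in these data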;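 further: inhibitors block serine hydrolase probe labeling of LYPLA1 so polarization falls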
Target sequence (O75608 whole entry, looked up): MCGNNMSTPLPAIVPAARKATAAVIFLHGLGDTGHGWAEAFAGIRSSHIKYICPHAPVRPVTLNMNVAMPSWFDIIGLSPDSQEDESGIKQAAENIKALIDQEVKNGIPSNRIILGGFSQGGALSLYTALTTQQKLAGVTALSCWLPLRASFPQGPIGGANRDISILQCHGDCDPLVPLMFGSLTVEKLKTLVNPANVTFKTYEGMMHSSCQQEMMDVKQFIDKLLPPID
Rin1-Abl PPI inh: inhibitors of Rin1-Abl protein binding, primary screen, biochemical, TR-FRET; Tyrosine-protein kinase ABL1 (Homo sapiens) + Ras and Rab interactor 1 (Homo sapiens), …; inhibition, % at 7.35 µM; 360,000 compounds, 0.4% hits; AID 588664, 2011; in the data active means inhibition above about 5%, passing the limit was not always enough
Hck-Nef inh: inhibitors of Nef-activated human Hck kinase, primary screen, biochemical, Z-Lyte FRET, 384-well, Hck-YEEI; inhibition, % at 20 µM; Tyrosine-protein kinase HCK (Homo sapiens), P08631; Recombinant Hck-YEEI plus Nef, Z-Lyte FRET kinase assay; 220,000 compounds, 0.68% hits;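 active means Hck-Nef kinase inhibition above about 50%, limit read from the data; inactive means inhibition below that limit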
p97 inhibitor: inhibitors of human p97 ATPase, primary screen, biochemical. recombinant p97 ATPase, Kinase-Glo ATP luminescence, 3 h. Transitional endoplasmic reticulum ATPase (Homo sapiens), P55072. inhibition, % at 8 µM. 220,000 compounds, 0.42% hits; in the data active means inhibition above about 15%
Hck Nef conf: retest of Hck:Nef kinase inhibitor hits, confirmation, biochemical, Z-Lyte FRET, 384-well, p-Tyr peptide counterscreen | AID 463188, 2010 | 1,300 compounds, 28% hits | shares compounds with Hck-Nef inh | calls only at 10 µM | Recombinant Hck-YEEI:Nef, Z-Lyte FRET kinase assay;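 active means average inhibition of at least 50%, with Z-scores no higher than 3 in both the phospho-tyrosine peptide and fluorescence counterscreens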
Hits are given with their value; - = inactive; . = no result given; + = active, no number.

SMILES | PREPL inhibitor | LYPLA2 inh | LYPLA1 inh | Rin1-Abl PPI inh | Hck-Nef inh | p97 inhibitor | Hck Nef conf
Nc1ncnc2c1ncn2[C@@H]1O[C@H](C(=O)N[C@H]2c3ccccc3C[C@H]2O)[C@@H](O)[C@H]1O | . | . | . | - | . | . | .
O=C(CN(Cc1cccs1)C(=O)CNS(=O)(=O)c1ccc(Cl)cc1)NCC1CCCO1 (stereo not given) | - | - | - | - | 53 | - | -
O=C(O)CSc1cc(C(=O)c2ccccc2O)cn2c(=O)c3c(-c4ccccc4)csc3nc12 | - | - | - | - | 61 | - | +
CSc1ncccc1C(=O)OCC(=O)Nc1cccc(S(=O)(=O)N2CCOCC2)c1 | - | . | . | - | . | . | .
COc1ccc(N=C2NC(=O)/C(=C\C=C\c3ccco3)S2)cc1 | . | . | . | - | 88 | - | +
CC1(OC(=O)C2CCCC2)C(=O)C=C2C=C(c3ccsc3)OC=C2C1=O (stereo not given) | - | - | - | - | 62 | . | +
CC(C)(C)c1cc(-c2csc(Nc3ccccc3)[n+]2Cc2ccc(C(=O)O)cc2)cc(C(C)(C)C)c1O | - | - | - | - | 76 | - | -
CCc1ccc(C2CC(c3ccc(C)cc3)n3nc(N)nc3N2)cc1 (stereo not given) | . | . | . | - | . | . | .
COc1cccc(N=Nc2ccc(O)c3ncccc23)c1 | - | - | - | - | . | . | .
CCOC(=O)C1=CCN(S(=O)(=O)c2ccc(F)cc2)C1c1cccc(C)c1 (stereo not given) | . | . | . | - | . | . | .
Cc1ccc(-c2nnc(SCC(=O)Nc3sc(C)c(C)c3C#N)n2C)cc1 | - | - | - | - | 50 | - | -
Cc1nc2ccccc2nc(=O)c1NNc1ccccc1 | . | . | . | - | 101 | - | +
Cc1cc(=O)oc2cc(OCc3ccc(C(=O)OCC(=O)Nc4ccc(N(C)C)cc4)cc3)ccc12 | . | . | . | - | 147 | - | -
COc1ccc(/C=N\NC(=O)c2ccccc2F)cc1COc1ccc(F)cc1F | - | - | - | - | . | . | .
CN(CC(=O)Nc1ccccc1Br)C(=O)CCSc1ccc(F)cc1 | - | - | - | - | . | . | .
O=C(N=Nc1c(O)[nH]c2ccccc12)c1cc(NS(=O)(=O)c2cccs2)cc(NS(=O)(=O)c2cccs2)c1 | - | - | - | - | 88 | - | +
Cc1cnc(CNC(=O)CC2C(=O)NCCN2Cc2cccc(F)c2F)cn1 (stereo not given) | - | - | - | - | . | . | .
CCN(CC)C(=O)C1=C(C)N(CCCOC)C(=O)C(CC(=O)NC(c2ccccc2)c2ccccc2)C1 (stereo not given) | . | . | . | - | . | . | .
O=C1C=C(c2ccc(F)cc2OCc2ccccc2)C[C@@H](c2ccc(Cl)cc2)C1 | - | - | - | - | . | . | .
COc1ccc(CC(NC(C)=O)C(=O)NC2CCN(S(=O)(=O)c3ccc(NC(C)=O)cc3)CC2)c(OC)c1 (stereo not given) | - | - | - | - | . | . | .
CC(=O)c1sc2nc(CSc3nnnn3-c3ccccc3)[nH]c(=O)c2c1C | - | - | - | - | 53 | - | +
O=C(c1cccc(S(=O)(=O)N2CCCC2)c1)N1CCN(S(=O)(=O)c2cccc(Cl)c2)CC1 | . | . | . | - | . | . | .
CCN1C[C@@H]2[C@@H]3C(=O)N(C)C(=O)[C@@H]3[C@](CC)(C1=O)N2C(=O)c1ccc(Cl)cc1 | . | . | . | - | . | . | .
COc1cc(-c2ccc(Nc3ccccc3C(=O)O)c(OC)c2)ccc1Nc1ccccc1C(=O)O | . | . | . | - | 94 | - | +
O=C(CSc1nc(-c2ccc(F)cc2)nc2c1Cc1ccccc1O2)Nc1ccc(C(=O)O)cc1 | . | . | . | - | 145 | - | +
SMILES | PREPL inhibitor | LYPLA2 inh | LYPLA1 inh | Rin1-Abl PPI inh | Hck-Nef inh | p97 inhibitor | Hck Nef conf
CCC(c1ccccc1)c1noc(CCN(CC)CC)n1 (stereo not given) | . | . | . | - | . | . | .
C/C(=C/CCC(C)[C@H]1CC[C@@]2(C)C3=C(CC[C@]12C)[C@@]1(C)CCC(=O)C(C)(C)[C@@H]1CC3)C(=O)O (stereo not given in full) | - | - | - | - | 100 | - | +
N#C/C(=C\c1ccccc1OCc1ccc(C(=O)O)cc1)C(=O)Nc1ccc(O)cc1 | - | - | - | - | 69 | - | -
CCOC(=O)/C(C#N)=C/c1c[nH]c2ccccc12 | - | - | - | - | - | - | .
COc1ccccc1N1C(=N)S/C(=C\c2ccc(-c3ccccc3C(=O)O)o2)C1=O | - | - | - | - | 60 | - | +
Cc1cccc(N=C2NC(=O)/C(=C/C=C/c3ccco3)S2)c1 | - | - | - | - | - | - | .
CC(=O)n1cc(Nc2ccc([N+](=O)[O-])cc2)c2ccccc21 | - | - | - | - | 108 | - | -
CCOC(=O)c1ccc(S(=O)(=O)NCCNCc2ccccc2)cc1 | - | . | . | - | . | . | .
Cc1nn(-c2ccccc2)c(C)c1-c1cc(C(=O)N/N=C/c2ccc(O)cc2)[nH]n1 | - | - | - | - | 66 | - | +
CCOC(=O)C1CCN(S(=O)(=O)c2cn(C)c(=O)n(C)c2=O)CC1 | - | - | - | - | - | - | .
CC1(C)C(=O)Nc2ccccc2N1C(=O)COc1ccccc1C#N | - | . | . | - | . | . | .
CN1C(=O)NC(c2ccccc2)C2=C1CN(c1ccc3ccccc3c1)C2=O (stereo not given) | - | - | - | - | 103 | - | +
CC1NC(=O)NC1CCCCCC(=O)NCCc1ccccc1 (stereo not given) | - | - | - | 83 | - | - | .
Cc1cc(C(=O)COC(=O)c2nn(C)c(=O)c3ccccc23)c(C)n1C | . | . | . | - | . | . | .
COc1ccc(-n2c(C)cc(C3=NNC(=NC4CC4)SC3)c2C)cc1 | . | . | . | - | - | 22 | .
CSc1nc(N(C)CCO)c2sc3nc(-c4ccco4)c4c(c3c2n1)CCC4 | - | - | - | - | 89 | - | -
CC1=NNC(=O)/C1=C\c1cn(-c2ccccc2)nc1-c1ccc(Cl)cc1 | - | - | - | - | 60 | - | +
COc1cc(/C=C/[N+](=O)[O-])ccc1OCc1cccc(C(=O)O)c1 | . | . | . | . | 62 | - | -
Cc1cc(C)n(-c2ccc(C(=O)OCC(=O)N3CCN(c4ccccc4)CC3)cc2)n1 | - | . | . | - | . | . | .
C=CCOc1ccc(Br)cc1/C=C1/SC(=Nc2ccc(C(=O)O)cc2)NC1=O | . | . | . | - | 59 | - | +
O=C1NC(=S)S/C1=C\c1ccc(SCc2ccccc2)o1 | - | - | - | - | - | - | .
CCC(Sc1nc(C)cc(=O)[nH]1)C(=O)Nc1ccc(Cl)cn1 (stereo not given) | - | - | - | - | - | 15 | .
CCCCc1cc(=O)oc2c(CN(C)C)c(O)c(Cl)cc12 | - | - | - | - | 117 | - | .
CC(C)(C)C(=O)NC(=S)Nc1ccccn1 | - | - | - | - | - | - | .
COC(=O)CCC(=O)OC1(C)C(=O)C2=COC(c3ccc(OC)cc3)=CC2=C(Br)C1=O (stereo not given) | - | - | - | . | 93 | . | +

High-throughput results deposited in PubChem by several laboratories.
